According to PubChem BioAssay (NCATS):
Inconclusive results are not listed. Where a call stands in place of a potency, no number is given. The source made the active and inactive calls. The call rests on the fitted dose curve.

Columns and labels:
[1] = Primary qHTS for Huh7 cytotoxicity: counterscreen for inhibitors of MERS-S pseudotyped particle cell entry (AID 1479147); conditions: outcome: dose series up to 57.1 µM unless noted
[2] = Primary qHTS for inhibitors of MERS-S pseudo-typed particle cell entry (AID 1479149); conditions: outcome: dose series up to 57.1 µM unless noted; further: nearly all actives have a fitted effect of over 60% in size; further: potency means the concentration at half of the fitted maximal effect
[3] = Primary qHTS for Vero E6 cytotoxicity: counterscreen for inhibitors of SARS-S pseudo-typed particle cell entry (AID 1479150); conditions: outcome: dose series up to 57.1 µM unless noted
[4] = Cytotoxicity counterscreen for inhibitors of SARS-CoV-2 cell entry (AID 1645845); conditions: outcome: dose series up to 57.1 µM unless noted; further: nearly all actives have a fitted effect of over 50% in size
How it was run: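 48 h compound treatment (after 1 h preincubation), HEK293-ACE2 cells, 37 C/5% CO2; ATP luminescence endpoint; normalized to cell wells and media blanks.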

[5] = Primary qHTS to identify inhibitors of SARS-CoV-2 cell entry (AID 1645846); conditions: SARS-CoV-2 pseudovirus cell entry assay, luminescence; activity change, negative = inhibition: at 57.1 µM (top of the series) unless noted; further: nearly all actives have a fitted effect of over 45% in size; further: potency means the concentration at half of the fitted maximal effect
How it was run: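 HEK293 cells stably expressing human ACE2, pre-treated 1 h with compound, then infected with MLV particles pseudotyped with Wuhan-Hu-1 spike (C-terminal 19-aa truncation). Luciferase luminescence after 48 h at 37 °C, normalised to spike PP and bald PP.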

Row | SMILES | Potency [1] | Potency [2] | Potency [3] | Potency [4] | activity change, negative = inhibition [5] | Potency [5]
1 | Cn1nnnc1SCC1=C(C(=O)O)N2C(=O)[C@@H](NC(=O)[C@H](OC=O)c3ccccc3)[C@H]2SC1 | inactive | inactive | inactive | inactive |  | 
2 | CCCCN(CCCC)C(=S)[S-].CCCCN(CCCC)C(=S)[S-].[Zn+2] | inactive | inactive | inactive | inactive |  | 
3 | CC[N+](CC)(CC)CCC(O)(c1ccccc1)C1CCCCC1 (centres undefined) | inactive | inactive | inactive | inactive |  | 
4 | CON=C1C[C@]2(C[C@@H]3C[C@@H](C/C=C(\C)C[C@@H](C)/C=C/C=C4\CO[C@@H]5[C@H](O)C(C)=C[C@@H](C(=O)O3)[C@]45O)O2)O[C@H](/C(C)=C/C(C)C)[C@H]1C | inactive | inactive | inactive | inactive |  | 
5 | COc1cc(N)cn[n+]1-c1ccccc1 | inactive | inactive | inactive | inactive |  | 
6 | CC1CC(OC(=O)C(O)c2ccccc2)CC(C)(C)C1 (centres undefined) | inactive | inactive | inactive | inactive |  | 
7 | CCOC(=O)[C@@H](N)CS | inactive | inactive | inactive | inactive | -29% | 
8 | COC(=O)[C@H]1[C@H]2C[C@@H]3c4[nH]c5cc(OC)ccc5c4CCN3C[C@H]2C[C@@H](OC(=O)/C=C/c2cc(OC)c(OC)c(OC)c2)[C@@H]1OC | inactive | inactive | inactive | inactive | -22.2% [at 19 µM] | 
9 | N=C1CCCN1Cc1[nH]c(=O)[nH]c(=O)c1Cl | inactive | inactive | inactive | inactive | -1.38% | 
10 | N=c1ccn2c(n1)O[C@@H]1[C@@H](O)[C@H](CO)O[C@@H]12 | inactive | 8.91 µM (active) | inactive | inactive |  | 2.51 µM (active)
11 | CC1=C(C(=O)O)N2C(=O)[C@@H](NC(=O)[C@H](N)C3=CCC=CC3)[C@@H]2SC1 | inactive | inactive | inactive | inactive | -32.9% | 
12 | CC(C)(C)NCC(O)c1ccc(O)c(CO)n1 (centres undefined) | inactive | inactive | inactive | inactive |  | inactive
13 | CCN(CC)CCS(=O)(=O)[C@@H]1CCN2C(=O)c3coc(n3)CC(=O)C[C@H](O)/C=C(C)/C=C/CNC(=O)/C=C/[C@@H](C)[C@@H](C(C)C)OC(=O)[C@@H]12 | inactive | inactive | inactive | inactive | -29% | 
14 | CCCCCC(O)/C=C/[C@@H]1C(CCCCCCC(=O)O)C(=O)C[C@@H]1O (some centres undefined) | inactive | inactive | inactive | inactive | -20.3% | 
15 | COc1ccc(CNc2nc(N3CCC[C@H]3CO)ncc2C(=O)NCc2ncccn2)cc1Cl | inactive | inactive | inactive | inactive |  | inactive
16 | COc1cc(/C=C\C(=O)N2CCN(CC(=O)N3CCCC3)CC2)cc(OC)c1OC | inactive | inactive | inactive | inactive |  | inactive
17 | CO/N=C(/C(=O)N[C@@H]1C(=O)N2C(C(=O)OC(C)OC(C)=O)=C(COC(N)=O)CS[C@H]12)c1ccco1 (some centres undefined) | inactive | inactive | inactive | inactive | -14.5% | 
18 | N[C@@H](C(=O)N[C@@H]1C(=O)N2C(C(=O)O)=C(Cl)CC[C@H]12)c1ccccc1 | inactive | inactive | inactive | inactive | -20.1% | 
19 | CCCCCCO[C@@H](C)c1cccc(-c2csc(NC(=O)c3cc(Cl)c(/C=C(\C)C(=O)O)c(Cl)c3)n2)c1OC | inactive | inactive | inactive | inactive | -33.5% | 
20 | CN1C(=O)C[C@@H](C(=O)N[C@@H](Cc2cnc[nH]2)C(=O)N2CCC[C@H]2C(N)=O)NC1=O | inactive | inactive | inactive | inactive | -23.8% | 
21 | Cc1cc(CC(C)C[Si](C)(O[Si](C)(C)C)O[Si](C)(C)C)c(O)c(-n2nc3ccccc3n2)c1 (centres undefined) | inactive | inactive | inactive | inactive | -21.7% [at 19 µM] | 
22 | CCCC1CC(C(=O)NC(C(C)Cl)C2OC(SC)C(OP(=O)(O)O)C(O)C2O)N(C)C1 (centres undefined) | inactive | inactive | inactive | inactive | -28.7% [at 27.1 µM] | 
23 | O=C(O)c1cc(=O)c2c3nc4ccccc4oc-3cc(=O)c2[nH]1 | inactive | inactive | inactive | inactive | -16.2% | 
24 | CC#CCC(C)[C@H](O)/C=C/[C@@H]1[C@H]2c3cccc(CCCC(=O)O)c3O[C@H]2C[C@H]1O (some centres undefined) | inactive | inactive | inactive | inactive | -5.27% | 
25 | O=C(O)C(O)C(O)C(=O)O (centres undefined) | inactive | inactive | inactive | inactive | -16.3% | 
